Screens from PubChem BioAssay.
NRP1-CendR mod: modulators of CendR peptide binding to NRP-1, primary screen, biochemical, fluorescence polarization, uHTS; FAM-RPARPAR peptide binding to NRP-1; AID 602438, 2012; 360,000 compounds, 0.85% hits; inhibition, % at 25 µM;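 active = inhibition or corrected inhibition above about 18%, plus a signal ratio from 0.5 to 1.5, limit read from the data, passing the limit was not always enough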
Yeast superoxide: reduction of superoxide in aged yeast, primary screen, HTS; superoxide response (% of plate mean), % at 10 µM; 330,000 compounds, 0.18% hits; S. cerevisiae aged cells, superoxide DHE fluorescence; hits give low values; AID 2690, 2010;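 active = superoxide response under a set limit, about three screen SD below normal, cut at about 65% in these data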;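 also: yeast aged for seven days with compound at 30 °C before DHE staining; 100% = average MFI of all compound-treated wells on the plate with controls excluded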
A3A deaminase: APOBEC3A ssDNA deaminase inhibitors, primary screen, selectivity assay for APOBEC3G inhibitor project, biochemical, FAM/TAMRA oligo cleavage fluorescence. DNA dC->dU-editing enzyme APOBEC-3A (Homo sapiens), P31941. recombinant A3A, FAM/TAMRA ssDNA deamination fluorescence. inhibition, % at 20 µM. 330,000 compounds, 0.41% hits. AID 493011, 2011;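 active = at least 40% inhibition at 20 µM here, with at most 30% in a related deaminase screen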;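 also: plate controls were A3A with DMSO for no effect and wells lacking A3A enzyme for full effect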
PfM18AAP inh: PfM18AAP inhibitors, malaria aminopeptidase, primary screen, biochemical, QFRET, recombinant enzyme | M18 aspartyl aminopeptidase (Plasmodium falciparum 3D7) | H-Glu-NHMec fluorogenic cleavage | inhibition, % at 7.35 µM | 290,000 compounds, 1.2% hits | AID 1822, 2009;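 active = inhibition above the campaign mean inhibition over all tested compounds plus 3 SD, cut at about 28% in these data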;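 also: 0% = plate median of test compound wells and 100% = 2 mM ZnCl2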
A3G deaminase: APOBEC3G DNA deaminase inhibitors, primary screen, biochemical, fluorescence, single-stranded DNA substrate, uHTS; 330,000 compounds, 0.28% hits; inhibition, % at 20 µM; recombinant A3G, ssDNA deamination FAM/TAMRA fluorescence;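 active = inhibition of at least 40% at 20 µM, with no more than 30% in the related APOBEC3A deaminase screen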;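 also: plate controls were DMSO wells with A3G for no effect and wells lacking A3G enzyme for full effect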
Target sequence (Q9HC16 whole entry, looked up): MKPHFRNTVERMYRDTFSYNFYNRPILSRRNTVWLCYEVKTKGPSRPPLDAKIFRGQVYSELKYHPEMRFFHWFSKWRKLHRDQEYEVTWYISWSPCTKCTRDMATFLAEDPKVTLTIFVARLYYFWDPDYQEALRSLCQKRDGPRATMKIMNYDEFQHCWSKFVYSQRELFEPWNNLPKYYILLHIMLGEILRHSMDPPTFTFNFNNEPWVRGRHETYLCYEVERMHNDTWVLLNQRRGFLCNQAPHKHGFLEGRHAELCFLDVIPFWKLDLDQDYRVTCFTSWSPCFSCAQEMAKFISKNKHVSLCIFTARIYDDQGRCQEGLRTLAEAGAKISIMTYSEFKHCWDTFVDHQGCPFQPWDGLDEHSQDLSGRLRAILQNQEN
ALR H2O2 inh: inhibitors of human ALR sulfhydryl oxidase, primary screen, biochemical, H2O2 detection, HRP-luminol luminescence, single point | FAD-linked sulfhydryl oxidase ALR (Homo sapiens), P55789 | inhibition, % (no concentration beside the values) | 290,000 compounds, 3.8% hits | AID 485317, 2010 | purified ALR, DTT oxidation;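 active = mean replicate inhibition above about 79%, with every replicate also reaching it, limit read from the data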
Target sequence (P55789 whole entry, looked up): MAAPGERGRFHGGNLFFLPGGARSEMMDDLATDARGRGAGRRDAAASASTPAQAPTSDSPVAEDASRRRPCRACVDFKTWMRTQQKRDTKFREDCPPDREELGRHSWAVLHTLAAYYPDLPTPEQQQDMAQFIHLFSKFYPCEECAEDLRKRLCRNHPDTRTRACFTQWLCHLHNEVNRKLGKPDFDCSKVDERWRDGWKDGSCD
* marks the source's active call; other numbers are inactive results. A selection: hits, their analogues and other compounds. The true share with any hit is near 5.2%.

For Cc1ccc(SCC2(O)CCN(C(=O)c3ccc(Cl)cc3)CC2)cc1 the results were NRP1-CendR mod 13.9, Yeast superoxide 99.4, A3A deaminase 7.7, PfM18AAP inh 10.3, A3G deaminase 12.1 and ALR H2O2 inh 2.4.
For C=CCn1c(=N)c(C#N)cc2c(=O)n3ccccc3nc21 the results were NRP1-CendR mod 36.1*, Yeast superoxide 123.2, A3A deaminase -1.9, PfM18AAP inh -0.1, A3G deaminase -5.8 and ALR H2O2 inh -3.0.
COCCNC(=S)Nc1ccc2nc(N3CCOCC3)cc(C)c2c1 was read as NRP1-CendR mod 5.8, Yeast superoxide 104.2, A3A deaminase -4.2, PfM18AAP inh -0.4, A3G deaminase -9.9 and ALR H2O2 inh 84.9*.
Screening Cc1occc1-c1nnc(SCC(N)=O)o1 returned NRP1-CendR mod 2.3, Yeast superoxide 95.1, A3A deaminase -0.6, PfM18AAP inh -3.4, A3G deaminase -1.3 and ALR H2O2 inh -4.8.
For Cc1c(CC(=O)O)c(=O)oc2cc(OCc3ccc(F)cc3Cl)ccc12 the results were NRP1-CendR mod 50.9*, Yeast superoxide 114.1, A3A deaminase -0.7, PfM18AAP inh 5.2, A3G deaminase 0.6 and ALR H2O2 inh -3.6.
Screening COC(=O)c1sccc1NC(=O)c1cc(C)on1 returned NRP1-CendR mod -2.8, Yeast superoxide 104.2, A3A deaminase 2.1, PfM18AAP inh 2.7, A3G deaminase -0.5 and ALR H2O2 inh 96.2*.
`CCCCCCCCN1C(=O)[C@H](CC(=O)NCc2ccc(OC)c(OC)c2)C[C@@]2(C(=O)OC)CC(C)(C)CC=C12` gave NRP1-CendR mod 9.7.
`COc1ccc(NC(=O)COC(=O)[C@@H]2CCCN2C(=O)c2cccs2)cc1` gave NRP1-CendR mod 28.8*, Yeast superoxide 95.8, A3A deaminase 2.8, PfM18AAP inh -6.4, A3G deaminase -5.0 and ALR H2O2 inh -2.1.
O=C(COc1ccc(Cl)cc1Cl)OCn1nnc2ccccc2c1=O was read as NRP1-CendR mod 0.8, Yeast superoxide 97.3, A3A deaminase 0.9, PfM18AAP inh -5.3, A3G deaminase -3.8 and ALR H2O2 inh -2.3.
COC(=O)C1(Cc2ccc(O)cc2)OC(=O)C(O)=C1c1ccc(O)cc1 (stereo not drawn) was read as NRP1-CendR mod 20.8, Yeast superoxide 128.3, A3A deaminase 12.6, A3G deaminase 4.8 and ALR H2O2 inh 99.0*.
COc1ccc(/C=C2\SC(=S)N(CC(=O)OCC(=O)Nc3ccc(C)cc3Cl)C2=O)cc1 was read as NRP1-CendR mod 33.5*, Yeast superoxide 108.0, A3A deaminase 2.4, PfM18AAP inh 18.5, A3G deaminase -11.0 and ALR H2O2 inh -20.2.
For COc1ccc(OC)c(NS(=O)(=O)c2ccc(Br)s2)c1 the results were Yeast superoxide 95.1, A3A deaminase -3.6, PfM18AAP inh 9.4, A3G deaminase 3.4 and ALR H2O2 inh 12.5.
O=C1C(SCCO)=C(SCCO)C(=O)c2ccccc21 was read as NRP1-CendR mod 18.7, Yeast superoxide 107.2, A3A deaminase -7.5, A3G deaminase 73.3* and ALR H2O2 inh -25.7.
Cc1ccccc1OCC(=O)Nc1nnc(-c2ccncc2)s1 was read as NRP1-CendR mod 5.1, Yeast superoxide 94.7, A3A deaminase -1.0, PfM18AAP inh 1.6, A3G deaminase -2.3 and ALR H2O2 inh 86.7*.
CN(Cc1ccccc1)C(=O)c1ccc(NC(=O)Cc2cccc(NC(=O)C3CCN(C(=O)C4CC4)CC3)c2)cc1 was read as NRP1-CendR mod 7.0, Yeast superoxide 117.1, A3A deaminase -0.2, A3G deaminase 4.8 and ALR H2O2 inh -1.2.
Cc1ccccc1COc1ccc(-c2nn[nH]n2)cc1 was read as NRP1-CendR mod 11.2, Yeast superoxide 92.6, A3A deaminase 5.8, PfM18AAP inh 1.1, A3G deaminase 7.0 and ALR H2O2 inh 41.7.
`CCN(CC)C(=O)Cn1cc(SCC(=O)NC2CCCC2)c2ccccc21` gave NRP1-CendR mod 5.6, Yeast superoxide 85.9, A3A deaminase -2.8, PfM18AAP inh -1.3, A3G deaminase -8.9 and ALR H2O2 inh 2.6.
O=C(Nc1ccc(Nc2ccccc2)cc1)C(Cl)Cl was read as NRP1-CendR mod 10.0, Yeast superoxide 103.5, A3A deaminase -5.5, PfM18AAP inh 9.5, A3G deaminase -8.0 and ALR H2O2 inh 91.9*.
Cc1cc(C)nc(SCc2cc(=O)c(OC(=O)c3ccc(S(=O)(=O)N(C)C)cc3)co2)n1 was read as NRP1-CendR mod -13.1, Yeast superoxide 80.3, A3A deaminase -7.7, PfM18AAP inh 4.7, A3G deaminase -10.2 and ALR H2O2 inh 24.3.
Screening Cc1cccc(C)c1NC(=O)CSCC(=O)O returned NRP1-CendR mod -14.4, Yeast superoxide 93.3, A3A deaminase 1.7, PfM18AAP inh -4.2, A3G deaminase -4.0 and ALR H2O2 inh -2.8.
`CC(C)(C)c1ccc(SCCc2cccnc2)cc1` gave NRP1-CendR mod 30.9*, Yeast superoxide 84.8, A3A deaminase -4.2, PfM18AAP inh -2.7 and A3G deaminase -4.5.
Cc1occc1C(=O)NCCc1ccc(Cl)cc1 was read as NRP1-CendR mod 4.8, Yeast superoxide 93.1, A3A deaminase 1.5, PfM18AAP inh -22.8, A3G deaminase -3.7 and ALR H2O2 inh 96.2*.
For Cc1ccc([C@H]2C(C(=O)O)=CC[C@@H](c3cccs3)N2S(=O)(=O)c2ccc(C)cc2)cc1 the results were NRP1-CendR mod -12.7, Yeast superoxide 102.3, A3A deaminase -4.0 and A3G deaminase -10.1.
Screening CC1CCN(c2oc(-c3ccco3)nc2S(=O)(=O)c2ccccc2)CC1 returned NRP1-CendR mod 2.0, Yeast superoxide 92.8, A3A deaminase -2.2, PfM18AAP inh -6.5, A3G deaminase -6.8 and ALR H2O2 inh 7.8.
For C[C@@]12CCC3[C@@](CCC4[C@@]3(C)CCC[C@@]4(C)C(=O)NC3CCCCC3)(CC1=O)C2 (stereo partly drawn) the results were NRP1-CendR mod 32.2*, Yeast superoxide 90.2, A3A deaminase 2.2, A3G deaminase -3.2 and ALR H2O2 inh -8.1.
`CN(C)c1ccc(C2CC(=O)NC3=C2C(=O)CC(C)(C)C3)cc1` (stereo not drawn) gave NRP1-CendR mod -23.0, Yeast superoxide 110.1, A3A deaminase -7.4, PfM18AAP inh 1.7, A3G deaminase -5.2 and ALR H2O2 inh inconclusive.
